# Inconclusive results are not listed. Activity calls are given as the source filed them. How the source made its calls: active means hit-call score of the fitted dose curve at least 0.9, where 1 is the maximum; inconclusive means response in the unintended direction; inactive means score below 0.9.
# Target: PGR (gene 5241) (UniProt P06401)
# Assay: NVS_NR_hPR: NovaScreen (NVS) Nuclear Receptor Binding Assay for human Progestron Receptor (PR) (AID 2283360);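 further: active means loss of bound radioligand signal versus DMSO baseline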
# Protocol: NVS_NR_hPR is a biochemical, single-readout assay that uses extracted gene-proteins from T47D in a cell-free assay. Measurements were taken 18 hours after chemical dosing in a 96-well plate.NVS_NR_hPR is one of one assay component(s) measured or calculated from the NVS_NR_hPR assay. It is designed to make measurements of radioligand binding, a form of binding reporter, as detected with scintillation counting signals by Lysate-based radiodetection technology.Data from the assay component NVS_NR_hPR was analyzed into 1 assay endpoint. This assay endpoint, NVS_NR_hPR, was analyzed in the positive analysis fitting direction relative to DMSO as the negative control and baseline of activity. Using a type of binding reporter, loss-of-signal activity can be used to understand changes in the binding as they relate to the gene PGR. Furthermore, this assay endpoint can be referred to as a primary readout, because the performed assay has only produced 1 assay endpoint. To generalize the intended target to other relatable targets, this assay endpoint is annotated to the nuclear receptor intended target family, where the subfamily is steroidal.
# Binding assays used specific radioligands (tritiated, iodinated) with non-radioactive competitive displacement ligands in agonist or antagonist protocols (as indicated) and various reference compounds and inhibitors to titrate specific binding to receptors and transporters. Most enzyme assays (CYPs, kinases, phosphatases, proteases, HDACs) used recombinant protein and specific substrates (fluorescence mostly, some colorimetric and radioactive) and inhibitors, followed by a biochemical separation of substrate and product. All assays for the biochemical HTS were initially run in duplicate at a single concentration (10 uM for CYP450 assays and 25 uM for all others). […] Each assay was run with positive and negative controls, and concurrent controls on every plate. The follow-up (secondary) screen tested active chemical-pairs in concentration series, as well as a few additional assays not tested in the primary screen, some selected negative inactives, and several cases re-run in the concentration series for confirmatory purposes.
# Sequence of PGR (gene 5241) (P06401 whole entry, looked up): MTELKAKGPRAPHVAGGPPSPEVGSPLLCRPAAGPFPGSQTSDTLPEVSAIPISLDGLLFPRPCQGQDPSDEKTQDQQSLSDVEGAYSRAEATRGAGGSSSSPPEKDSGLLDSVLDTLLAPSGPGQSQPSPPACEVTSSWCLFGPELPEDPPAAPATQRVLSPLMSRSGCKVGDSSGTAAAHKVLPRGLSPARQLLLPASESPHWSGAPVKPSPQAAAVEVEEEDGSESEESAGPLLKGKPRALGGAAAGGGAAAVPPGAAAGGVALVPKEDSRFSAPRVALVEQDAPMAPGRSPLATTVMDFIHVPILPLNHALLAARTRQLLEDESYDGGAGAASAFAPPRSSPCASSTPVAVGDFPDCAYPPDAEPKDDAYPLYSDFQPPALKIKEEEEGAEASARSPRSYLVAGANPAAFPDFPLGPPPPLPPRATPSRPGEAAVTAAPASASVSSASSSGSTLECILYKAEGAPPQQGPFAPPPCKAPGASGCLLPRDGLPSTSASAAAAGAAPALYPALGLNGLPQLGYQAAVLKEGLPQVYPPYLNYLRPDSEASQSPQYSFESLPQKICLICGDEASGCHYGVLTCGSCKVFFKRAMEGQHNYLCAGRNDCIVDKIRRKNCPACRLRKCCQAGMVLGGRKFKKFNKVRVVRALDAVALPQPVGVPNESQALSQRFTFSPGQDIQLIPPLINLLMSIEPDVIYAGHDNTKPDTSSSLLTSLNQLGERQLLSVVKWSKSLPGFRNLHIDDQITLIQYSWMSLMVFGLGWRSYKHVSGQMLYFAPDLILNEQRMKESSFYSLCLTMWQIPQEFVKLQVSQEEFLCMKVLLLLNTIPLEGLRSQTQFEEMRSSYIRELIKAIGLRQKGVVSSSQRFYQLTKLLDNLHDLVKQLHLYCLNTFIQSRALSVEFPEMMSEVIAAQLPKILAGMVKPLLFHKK
Structure (SMILES),outcome,AC50
CCCN(CCOc1c(Cl)cc(Cl)cc1Cl)C(=O)n1ccnc1,inactive,
CC(C)(C)C(O)/C(=C\c1ccc(Cl)cc1Cl)n1cncn1 (stereo not drawn),,0.667 µM (active)
ClC1C(Cl)C(Cl)C(Cl)C(Cl)C1Cl (stereo not drawn),inactive,
CNC(=O)CSP(=S)(OC)OC,,6.3 µM (active)
COP(=S)(OC)Oc1ccc(SC)c(C)c1,inactive,
COc1nn(CSP(=S)(OC)OC)c(=O)s1,inactive,
COP(=O)(OC)OC=C(Cl)Cl,inactive,
CC(C)(C)C(O)C(Oc1ccc(Cl)cc1)n1cncn1 (stereo not drawn),inactive,
CC[C@H](C)[C@H]1O[C@]2(C=C[C@@H]1C)C[C@@H]1C[C@@H](C/C=C(\C)[C@@H](O[C@H]3C[C@H](OC)[C@@H](O[C@H]4C[C@H](OC)[C@@H](O)[C@H](C)O4)[C@H](C)O3)[C@@H](C)/C=C/C=C3\CO[C@@H]4[C@H](O)C(C)=C[C@@H](C(=O)O1)[C@]34O)O2 (tested in a mixture with another compound),inactive,
CCOc1nc(NC)nc(NC(=O)NS(=O)(=O)c2ccccc2C(=O)OC)n1,inactive,
N#Cc1c(Cl)c(Cl)c(Cl)c(C#N)c1Cl,inactive,
COP(=S)(OC)Oc1ccc([N+](=O)[O-])cc1,,10.3 µM (active)
O=S(=O)(O)C(F)(F)C(F)(F)C(F)(F)C(F)(F)C(F)(F)C(F)(F)C(F)(F)C(F)(F)F,,20.2 µM (active) [middle of 4 runs]
O=S1OCC2C(CO1)C1(Cl)C(Cl)=C(Cl)C2(Cl)C1(Cl)Cl (stereo not drawn),inactive,
C[C@H]1[C@H](c2ccc(Cl)cc2)SC(=O)N1C(=O)NC1CCCCC1,inactive,
O=C(O)C(F)(F)C(F)(F)C(F)(F)C(F)(F)C(F)(F)C(F)(F)C(F)(F)F,inactive,
O=C(O)CCCOc1ccc(Cl)cc1Cl,inactive,
Oc1ccc(Cl)cc1Cc1ccccc1,,16.5 µM (active) [middle of 6 runs]

# Reference: PubChem BioAssay (EPA / NIEHS)
